# Measurements taken from PubChem BioAssay.
# For some of these results: Potency and affinity values are given separately. Calls of active or inactive are those of the source.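 How the source made its calls, unless noted: active means hit in primary screen, with calcium signal over 5 SD above buffer well mean in both duplicates; inactive means the rest.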
# Assays:
# [1] = tested on: TRPC4 beta (transient receptor potential cation channel C4), mouse; test: TRPC4 cation channel opening, retest – cell-based, Fluo4 calcium, HEK293 TRPC4beta/mu-opioid, duplicates, 10 µM, confirmation (AID 2426;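 active means fluorescence ratio normalized to control raised more than 50% in primary screen plus both repeat runs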;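 on activation: percent rise of integrated ratio over buffer wells lacking compound which define 0%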); conditions: Fluo4 calcium fluorescence, at 10 µM; active compounds read high
# [2] = tested on: transient receptor potential cation channel C4 beta (TRPC4), mouse; test: TRPC4 cation channel opening, second retest – cell-based, second round, Fluo4, HEK293 TRPC4beta/mu-opioid, 1 µM, confirmation (AID 2461;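 active means primary screen active and over 50% activation in each of two duplicate runs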;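 on activation: 0% = wells without test compound as baseline of integrated fluorescence ratio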); conditions: Fluo4 calcium fluorescence, at 1 µM; active compounds read high
# [3] = tested on: TRPC4 (transient receptor potential cation channel C4 beta), mouse; test: potentiation of DAMGO EC20 TRPC4 response – cell-based, second round, Fluo-4, HEK293 TRPC4beta/mu-opioid, 1 µM, confirmation (AID 2554;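 active means primary screen hit whose fluorescence ratio, in both repeats, exceeds the weak agonist control mean by 3 SD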); conditions: DAMGO EC20, Fluo-4 calcium flux, at 1 µM; active compounds read high
# [4] = tested on: TRPC4 beta (transient receptor potential cation channel C4), mouse; test: potentiation of DAMGO EC20 TRPC4 response – cell-based, Fluo-4, HEK293 TRPC4beta/mu-opioid, confirmation (AID 2555;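 active means primary screen hit whose calcium fluorescence ratio, in both repeats, exceeds the weak agonist control mean by 3 SD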); conditions: DAMGO EC20, Fluo-4 calcium flux, at 10 µM; active compounds read high
# [5] = molecular target: Short transient receptor potential channel 4 (Mus musculus) (UniProt Q9QUQ5); test: blockers of DAMGO-evoked TRPC4 calcium flux – cell-based, Fluo4, HEK293 TRPC4beta/mu-opioid, confirmation (AID 2636;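 active means calcium signal cut by more than 3 SD below the full-agonist control yet still positive, in both repeats and the earlier primary screen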); conditions: at 10 µM; active compounds read high
# [6] = molecular target: Short transient receptor potential channel 4 (Mus musculus) (UniProt Q9QUQ5); test: blockers of DAMGO-evoked TRPC4 calcium flux – cell-based, second round, Fluo4, HEK293 TRPC4beta/mu-opioid, 1 µM, confirmation (AID 2637;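 active means calcium signal ratio cut to more than 3 SD under the fully stimulated control mean yet still positive, in both repeats and the primary screen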); conditions: at 1 µM; active compounds read high
# [7] = molecular target: Short transient receptor potential channel 4 (Mus musculus) (UniProt Q9QUQ5); test: potentiation of DAMGO-evoked TRPC4 calcium signal – cell-based, HEK293 TRPC4/mu-opioid, Fluo-4 calcium, EC20 DAMGO, dose response (AID 434941;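 active means earlier screen potentiator hit that boosts the TRPC4 ion channel at some dose, with a dose response; inactive means no potentiation, no dose response, or not a prior hit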;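 further: calcium entry triggered by an EC20 dose of DAMGO at the co-expressed mu-opioid receptor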)
# [8] = molecular target: Short transient receptor potential channel 4 (Mus musculus) (UniProt Q9QUQ5); test: block of DAMGO-driven TRPC4 calcium entry – cell-based, HEK293 TRPC4/mu-opioid, Fluo-4 calcium, dose response (AID 434942;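 active means primary screen inhibitor hit that blocks the TRPC4 channel at some tested dose, yielding a dose curve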)
# [9] = molecular target: Short transient receptor potential channel 6 (Mus musculus) (UniProt Q61143); test: TRPC6 blockade by TRPC4 inhibitor hits – cell-based, HEK293, membrane potential dye, duplicate, selectivity assay for TRPC4 inhibitor project, confirmation (AID 434948;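 active means active in primary screen and both duplicates, each dropping signal beyond three positive-control SD with fluorescence still positive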); conditions: HEK293 TRPC6, membrane potential dye fluorescence, at 10 µM, stimulated with maximal-effect acetylcholine; active compounds read high
# [10] = molecular target: Short transient receptor potential channel 6 (Mus musculus) (UniProt Q61143); test: TRPC6 opening by TRPC4 activator hits – cell-based, HEK293, membrane potential dye, duplicate, selectivity assay for TRPC4 activator project, confirmation (AID 434950;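 active means membrane potential signal rise above negative control mean plus 3 SD in both duplicates, also active in the earlier TRPC4 screen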;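 on activation: 0% = buffer only wells and 100% = acetylcholine maximal-effect wells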); conditions: HEK293 TRPC6, membrane potential fluorescence, at 10 µM; activation: active compounds read high; outcome: activation
# [11] = molecular target: Short transient receptor potential channel 6 (Mus musculus) (UniProt Q61143); test: positive modulators of mouse TRPC6 channel – HEK293 cells, membrane potential dye, duplicate, selectivity assay for TRPC4 potentiator project, confirmation (AID 434952;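 active means compound raising the membrane signal above positive-control mean plus 3 SD in both repeats, and a primary screen hit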); conditions: HEK293 TRPC6, membrane potential dye fluorescence, at 10 µM, maximal acetylcholine added after compound; active compounds read high
# [12] = molecular target: Short transient receptor potential channel 4 (Mus musculus) (UniProt Q9QUQ5); test: calcium flux activators in TRPC4/5HT1a cells, counter-screen for TRPC4 activator project, cell-based, second counter screen, HEK293 TRPC4/5HT1a, Fluo-4 (AID 434977;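 active means calcium signal rise above buffer-control mean plus 5 SD in both duplicates, and also a hit in the primary screen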;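 on activation: plate controls were assay buffer for no effect and maximal serotonin response for full effect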); conditions: Fluo-4 calcium flux, at 10 µM; active compounds read high
# [13] = serotonin-gated TRPC4 signal block – cell-based, second counter screen, HEK293 TRPC4/5HT1a, Fluo-4, counter-screen for TRPC4 inhibitor project, confirmation (AID 434978;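 active means primary screen active whose calcium signal fell more than 3 SD beyond the full-serotonin control mean in both duplicate plates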;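 further: serotonin given first at submaximal then at maximal dose after compound preincubation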); conditions: Fluo-4 calcium flux, at 10 µM, serotonin added to trigger calcium flux; active compounds read high
# [14] = tested on: TRPC4 (mouse), co-expressed with 5HT1a in HEK293; test: enhancement of serotonin-evoked TRPC4 response – cell-based, second counter screen, HEK293 TRPC4/5HT1a, Fluo-4, counter-screen for TRPC4 potentiator project, confirmation (AID 434979;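 active means signal rise over 3 SD above mean of control wells given weak agonist, in both repeats and first screen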); conditions: Fluo-4 calcium flux, at 10 µM, serotonin added at its EC20 dose; active compounds read high
# [15] = nonspecific calcium rise without TRPC4 – cell-based, HEK293 mu-opioid receptor line, counter-screen for TRPC4 activator project, confirmation (AID 449723); conditions: HEK293 mu-opioid cells, Fluo-4 calcium fluorescence, at 10 µM; active compounds read high;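 further: counter screen cells carry the mu-opioid receptor alone and lack TRPC4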
# [16] = nonspecific potentiation of DAMGO calcium response – cell-based, HEK293 mu-opioid receptor line, counter-screen for TRPC4 allosteric potentiator project, confirmation (AID 449724;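 active means calcium signal rise more than 3 SD above the low-dose agonist control mean, in both duplicate plates and the primary screen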); conditions: HEK293 mu-opioid receptor cells, Fluo-4 calcium flux, at 10 µM, compound added before EC20 DAMGO stimulus; active compounds read high
# Chain of Short transient receptor potential channel 4 (Mus musculus) (Q9QUQ5 whole entry, looked up): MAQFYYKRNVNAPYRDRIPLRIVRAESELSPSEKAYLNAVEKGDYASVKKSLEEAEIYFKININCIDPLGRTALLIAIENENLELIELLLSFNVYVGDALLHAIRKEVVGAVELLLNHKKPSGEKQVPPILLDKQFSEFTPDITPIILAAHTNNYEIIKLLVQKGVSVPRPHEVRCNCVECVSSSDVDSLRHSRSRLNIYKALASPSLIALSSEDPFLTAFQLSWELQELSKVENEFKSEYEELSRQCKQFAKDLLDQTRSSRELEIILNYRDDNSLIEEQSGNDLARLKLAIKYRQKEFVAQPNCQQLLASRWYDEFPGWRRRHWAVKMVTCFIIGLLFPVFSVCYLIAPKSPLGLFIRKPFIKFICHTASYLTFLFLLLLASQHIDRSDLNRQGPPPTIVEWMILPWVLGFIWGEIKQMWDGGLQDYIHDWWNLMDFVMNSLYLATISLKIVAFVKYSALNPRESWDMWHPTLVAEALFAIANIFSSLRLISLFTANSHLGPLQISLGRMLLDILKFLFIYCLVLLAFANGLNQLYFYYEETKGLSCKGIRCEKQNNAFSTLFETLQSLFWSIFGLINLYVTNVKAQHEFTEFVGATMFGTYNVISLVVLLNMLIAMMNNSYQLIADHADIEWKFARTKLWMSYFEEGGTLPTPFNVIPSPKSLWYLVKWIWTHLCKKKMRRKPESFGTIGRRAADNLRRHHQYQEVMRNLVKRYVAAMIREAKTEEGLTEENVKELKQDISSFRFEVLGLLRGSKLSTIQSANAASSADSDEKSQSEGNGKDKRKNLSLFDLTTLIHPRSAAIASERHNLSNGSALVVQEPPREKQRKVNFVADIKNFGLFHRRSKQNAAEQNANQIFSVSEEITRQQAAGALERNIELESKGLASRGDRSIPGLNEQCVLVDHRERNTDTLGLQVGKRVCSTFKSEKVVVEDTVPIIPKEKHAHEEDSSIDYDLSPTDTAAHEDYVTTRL
# Chain of Short transient receptor potential channel 6 (Mus musculus) (Q61143 whole entry, looked up): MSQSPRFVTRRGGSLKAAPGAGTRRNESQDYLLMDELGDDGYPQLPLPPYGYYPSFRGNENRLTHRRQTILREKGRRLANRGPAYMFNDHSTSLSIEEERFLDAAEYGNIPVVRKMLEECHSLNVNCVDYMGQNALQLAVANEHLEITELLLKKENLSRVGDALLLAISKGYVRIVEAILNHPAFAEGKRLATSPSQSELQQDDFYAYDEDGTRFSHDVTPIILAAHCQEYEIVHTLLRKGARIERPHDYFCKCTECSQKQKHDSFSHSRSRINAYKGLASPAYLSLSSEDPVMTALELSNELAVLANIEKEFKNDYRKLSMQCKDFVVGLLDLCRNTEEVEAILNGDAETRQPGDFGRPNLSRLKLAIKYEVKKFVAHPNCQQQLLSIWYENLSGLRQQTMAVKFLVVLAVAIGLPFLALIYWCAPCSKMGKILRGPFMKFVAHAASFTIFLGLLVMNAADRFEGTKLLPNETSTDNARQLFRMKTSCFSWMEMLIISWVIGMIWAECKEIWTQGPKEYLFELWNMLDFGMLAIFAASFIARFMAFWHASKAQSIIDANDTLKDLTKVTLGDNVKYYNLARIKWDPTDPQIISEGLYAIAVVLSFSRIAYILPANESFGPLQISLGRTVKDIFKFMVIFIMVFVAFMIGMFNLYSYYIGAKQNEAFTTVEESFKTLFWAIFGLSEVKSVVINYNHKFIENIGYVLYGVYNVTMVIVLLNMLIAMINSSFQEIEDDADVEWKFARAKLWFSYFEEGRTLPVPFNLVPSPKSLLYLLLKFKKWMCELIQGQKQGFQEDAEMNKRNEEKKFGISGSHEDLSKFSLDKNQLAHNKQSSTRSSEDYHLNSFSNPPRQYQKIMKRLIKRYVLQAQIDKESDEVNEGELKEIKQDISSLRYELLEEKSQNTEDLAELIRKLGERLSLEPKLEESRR
structure (smiles),measurement,setting,value
Cc1ccc(CNC(=O)C2CCCN(Cc3cnn(-c4ccccc4)c3-n3cccc3)C2)cc1 (stereo unspecified),activation,[1],81% (active)
same,outcome,[2],inactive
same,outcome,[3],inactive
same,outcome,[4],inactive
same,outcome,[5],inactive
same,outcome,[6],inactive
same,outcome,[7],inactive
same,outcome,[8],inactive
same,outcome,[9],inactive
same,activation,[10],46% (active)
same,outcome,[11],inactive
same,outcome,[12],inactive
same,outcome,[13],inactive
same,outcome,[14],inactive
same,outcome,[15],inactive
same,outcome,[16],inactive
CN1C2C=C(N(CCc3ccccc3)C(=O)c3ccc(Cl)cc3)CC1CC2 (stereo unspecified),outcome,[1],inactive
same,outcome,[2],inactive
same,outcome,[3],inactive
same,outcome,[4],inactive
same,outcome,[5],inactive
same,outcome,[6],inactive
same,outcome,[7],inactive
same,outcome,[8],inactive
same,outcome,[9],inactive
same,activation,[10],50% (active)
same,outcome,[11],inactive
same,outcome,[12],inactive
same,outcome,[13],inactive
same,outcome,[14],inactive
same,outcome,[15],inactive
same,outcome,[16],inactive
CCOc1ccccc1N(CC(=O)N1CCOCC1)S(=O)(=O)c1ccc(SC)cc1,activation,[1],164% (active)
same,outcome,[2],inactive
same,outcome,[3],inactive
same,outcome,[4],inactive
same,outcome,[5],inactive
same,outcome,[6],inactive
same,outcome,[7],inactive
same,outcome,[8],inactive
same,outcome,[9],inactive
same,activation,[10],89% (active)
same,outcome,[11],inactive
same,activation,[12],134% (active)
same,outcome,[13],inactive
same,outcome,[14],inactive
same,activation,[15],111% (active)
same,outcome,[16],inactive
CCCN1CCN(C(=O)Cn2c(=O)oc3cc(S(=O)(=O)NCc4ccccc4)ccc32)CC1,activation,[1],168% (active)
same,outcome,[2],inactive
same,outcome,[3],inactive
same,outcome,[4],inactive
same,outcome,[5],inactive
same,outcome,[6],inactive
same,outcome,[7],inactive
same,outcome,[8],inactive
same,outcome,[9],inactive
same,outcome,[10],inactive
same,outcome,[11],inactive
same,activation,[12],26.3% (active)
same,outcome,[13],inactive
same,outcome,[14],inactive
same,outcome,[15],inactive
same,outcome,[16],inactive
Cc1cccc(C(=O)OC2CCCN(C)C2)c1C (stereo unspecified),activation,[1],76% (active)
same,outcome,[2],inactive
same,outcome,[3],inactive
same,outcome,[4],inactive
same,outcome,[5],inactive
same,outcome,[6],inactive
same,outcome,[7],inactive
same,outcome,[8],inactive
same,outcome,[9],inactive
same,activation,[10],60.5% (active)
same,outcome,[11],inactive
same,activation,[12],20% (active)
same,outcome,[13],inactive
same,outcome,[14],inactive
same,outcome,[15],inactive
same,outcome,[16],inactive
COc1ccccc1N1CCN(C(c2cccs2)C(C)NC(=O)c2ccco2)CC1 (stereo unspecified),activation,[1],73% (active)
same,outcome,[2],inactive
same,outcome,[3],inactive
same,outcome,[4],inactive
same,outcome,[5],inactive
same,outcome,[6],inactive
same,outcome,[7],inactive
same,outcome,[8],inactive
same,outcome,[9],inactive
same,activation,[10],32% (active)
same,outcome,[11],inactive
same,outcome,[12],inactive
same,outcome,[13],inactive
same,outcome,[14],inactive
same,outcome,[15],inactive
same,outcome,[16],inactive
COc1cccc(CN2CCNC(=O)C2CC(=O)N(C)CCc2ccccn2)c1OC (stereo unspecified),activation,[1],138% (active)
same,outcome,[2],inactive
same,outcome,[3],inactive
same,outcome,[4],inactive
same,outcome,[5],inactive
same,outcome,[6],inactive
same,outcome,[7],inactive
same,outcome,[8],inactive
same,outcome,[9],inactive
same,outcome,[10],inactive
same,outcome,[11],inactive
same,activation,[12],52.1% (active)
same,outcome,[13],inactive
same,outcome,[14],inactive
same,outcome,[15],inactive
same,outcome,[16],inactive
O=[N+]([O-])c1cc(C(F)(F)F)ccc1N1CCCNCC1,activation,[1],77% (active)
same,outcome,[2],inactive
same,potentiation,[3],21% (active)
same,potentiation,[4],26% (active)
same,outcome,[5],inactive
same,outcome,[6],inactive
same,outcome,[7],inactive
same,outcome,[8],inactive
same,outcome,[9],inactive
same,outcome,[10],inactive
same,outcome,[11],inactive
same,activation,[12],30.2% (active)
same,outcome,[13],inactive
same,potentiation,[14],30.6% (active)
same,outcome,[15],inactive
same,outcome,[16],inactive
COc1ccc(C(CNC(=O)Cc2ccc(-c3ccccc3)cc2)N(C)C)cc1 (stereo unspecified),activation,[1],192% (active)
same,activation,[2],112% (active)
same,outcome,[3],inactive
same,outcome,[4],inactive
same,outcome,[5],inactive
same,outcome,[6],inactive
same,outcome,[7],inactive
same,outcome,[8],inactive
same,outcome,[9],inactive
same,activation,[10],56% (active)
same,outcome,[11],inactive
same,outcome,[12],inactive
same,outcome,[13],inactive
same,outcome,[14],inactive
same,outcome,[15],inactive
same,outcome,[16],inactive
CN(C)c1ccc(/C=C/C(=O)c2c(O)c3ccccc3oc2=O)cc1,activation,[1],221% (active)
same,outcome,[2],inactive
same,outcome,[3],inactive
same,outcome,[4],inactive
same,outcome,[5],inactive
same,outcome,[6],inactive
same,outcome,[7],inactive
same,outcome,[8],inactive
same,outcome,[9],inactive
same,activation,[10],934% (active)
same,outcome,[11],inactive
same,activation,[12],113% (active)
same,outcome,[13],inactive
same,outcome,[14],inactive
same,activation,[15],121% (active)
same,outcome,[16],inactive
CCCCN1/C(=C/c2ccc3ccccc3[n+]2CC)Sc2ccccc21,activation,[1],412% (active)
same,outcome,[2],inactive
same,outcome,[3],inactive
same,outcome,[4],inactive
same,outcome,[5],inactive
same,outcome,[6],inactive
same,outcome,[7],inactive
same,outcome,[8],inactive
same,outcome,[9],inactive
same,outcome,[10],inactive
same,outcome,[11],inactive
same,activation,[12],154% (active)
same,outcome,[13],inactive
same,outcome,[14],inactive
same,activation,[15],271% (active)
same,outcome,[16],inactive
Cc1ccn(CC(=O)NC2CCCN(Cc3ccc(CC(C)C)cc3)C2)n1 (stereo unspecified),activation,[1],170% (active)
same,outcome,[2],inactive
same,outcome,[3],inactive
same,outcome,[4],inactive
same,outcome,[5],inactive
same,outcome,[6],inactive
same,outcome,[7],inactive
same,outcome,[8],inactive
same,outcome,[9],inactive
same,activation,[10],61% (active)
same,outcome,[11],inactive
same,activation,[12],50.5% (active)
same,outcome,[13],inactive
same,outcome,[14],inactive
same,outcome,[15],inactive
same,outcome,[16],inactive
CCCCN(CC)CCNC(=O)c1ccc2c(Cl)c3c(nc2c1)CCC3,activation,[1],166% (active)
same,activation,[2],142% (active)
same,outcome,[3],inactive
same,outcome,[4],inactive
same,outcome,[5],inactive
same,outcome,[6],inactive
same,outcome,[7],inactive
same,outcome,[8],inactive
same,outcome,[9],inactive
same,outcome,[10],inactive
same,outcome,[11],inactive
same,activation,[12],92.3% (active)
same,outcome,[13],inactive
same,outcome,[14],inactive
same,outcome,[15],inactive
same,outcome,[16],inactive
CN1CCN(C(=O)c2cccn(Cc3c(Cl)cccc3Cl)c2=O)CC1,activation,[1],147% (active)
same,activation,[2],88% (active)
same,outcome,[3],inactive
same,outcome,[4],inactive
same,outcome,[5],inactive
same,outcome,[6],inactive
same,outcome,[7],inactive
same,outcome,[8],inactive
same,outcome,[9],inactive
same,outcome,[10],inactive
same,outcome,[11],inactive
same,activation,[12],42.6% (active)
same,outcome,[13],inactive
same,outcome,[14],inactive
same,outcome,[15],inactive
same,outcome,[16],inactive
CN(C)CCNC(=O)c1scc2c1CCCC2,outcome,[1],inactive
same,outcome,[2],inactive
same,outcome,[3],inactive
same,outcome,[4],inactive
same,outcome,[5],inactive
same,outcome,[6],inactive
same,outcome,[7],inactive
same,outcome,[8],inactive
same,outcome,[9],inactive
same,activation,[10],41.5% (active)
same,outcome,[11],inactive
same,activation,[12],19.6% (active)
same,outcome,[13],inactive
same,outcome,[14],inactive
same,outcome,[15],inactive
same,outcome,[16],inactive
Cc1ccc(-n2cc(CNC(C)c3cnn(C)c3)c(-c3ccc(F)cc3)n2)cc1 (stereo unspecified),activation,[1],232% (active)
same,activation,[2],103% (active)
same,outcome,[3],inactive
same,outcome,[4],inactive
same,outcome,[5],inactive
same,outcome,[6],inactive
same,outcome,[7],inactive
same,outcome,[8],inactive
same,outcome,[9],inactive
same,activation,[10],33% (active)
same,outcome,[11],inactive
same,activation,[12],5.72% (active)
same,outcome,[13],inactive
same,outcome,[14],inactive
same,outcome,[15],inactive
same,outcome,[16],inactive
